Fewer than 10 of roughly 21,000 compounds showed an effect of 50% or more. A selection follows. Entries with a potency or affinity are not part of this list.

The test deals with Acinetobacter baumannii. The conditions noted are these: Concentration 32 ug.mL-1;; ASSAY_TEST Inhibition of Bacterial Growth; detection method Absorption (OD600); MEDIA CAMHB; plate type 384well; NBS; CORNING #3640; time 18 hr.
Usually Inhibition stands for the drop in the measured response relative to a control, in per cent. Take `Cc1ccc(NC(=O)Cn2nc3c4c5c(sc4ncn3c2=O)CCCC5)c(Cl)c1`: the Inhibition is -9.66%.
In the case of `COc1cccc(-n2ccn3c(SCC(=O)c4ccc(C)cc4)nnc3c2=O)c1`, the Inhibition is -4.26%.
On to `COc1ccc(-c2cc3c4nn(CC(=O)Nc5cc(OC)cc(OC)c5)c(=O)n4ccn3n2)cc1`, for which the Inhibition is given as -11.34%.
Consider `CCc1nnc2c(S(=O)(=O)N(Cc3cccc(C)c3)c3cccc(Cl)c3)cccn12`, for which the Inhibition was determined as 8.48%.
Regarding `CCOc1ccc(C(=O)Cn2nc3n(CCC(C)C)c(=O)c4sccc4n3c2=O)cc1`, the Inhibition was found to be 1.79%.
For the compound `O=C(CSc1nnc2c(=O)n(-c3ccc(Br)cc3)ccn12)Nc1cc(F)ccc1F`, the Inhibition came to 0.45%.
As for `CCOc1ccc(-n2ccn3c(SCC(=O)c4ccc(C)cc4)nnc3c2=O)cc1`, the Inhibition is 4.11%.
As for `CCOc1ccc(NC(=O)Cn2nc3c(Oc4ccc(C)cc4)nccn3c2=O)cc1`, the Inhibition is recorded as 0.89%.
For the compound `CCc1nnc2ccc(S(=O)(=O)N(Cc3ccc(OC)cc3)c3cccc(F)c3)cn12`, the Inhibition is -12.55%.
To `COc1ccc(NC(=O)Cn2nc3c4c5c(sc4ncn3c2=O)CCCC5)cc1` belongs -5.35%; to `COc1ccccc1NC(=O)Cn1nc2c3c4c(sc3ncn2c1=O)CCCC4`, -5.75%; to `O=C(CSc1nnc2c(=O)n(-c3cccc(F)c3)ccn12)Nc1ccc(Br)cc1`, 3.4%.
`COc1cccc(Oc2nccn3c(=O)n(CC(=O)Nc4ccc5c(c4)OCO5)nc23)c1`: the Inhibition stood at 0%.
`Cc1ccc(-c2ccc3nn(CC(=O)Nc4ccc(C#N)cc4)c(=O)n3n2)cc1C`: the Inhibition worked out at 6.14%.
Take `CCCc1nnc2c(=O)n(CC(=O)Nc3ccc(C(C)=O)cc3)c3ccccc3n12`: the Inhibition is 9.58%.
Take `Cc1ccc(-c2cc3c4nnc(SCC(=O)Nc5ccc(C#N)cc5)n4ccn3n2)cc1`: the Inhibition was -8.65%.
On to `CCOc1ccc(NC(=O)Cn2nc3c(Oc4cccc(OC)c4)nccn3c2=O)cc1`, for which the Inhibition stood at 5.77%.
As for `Cc1ccc(F)cc1NC(=O)CSc1nc2ccccc2n2c(C)nnc12`, the figure is 5.49%.
Take `Cc1ccc(Oc2nccn3c(=O)n(CC(=O)Nc4ccc(C)cc4Br)nc23)cc1`: the Inhibition was determined as 2.31%.
For the compound `CCCCn1c(=O)c2sccc2n2c(=O)n(CC(=O)c3ccc(C)cc3C)nc12`, the Inhibition is -4.56%.
Turning to `O=C(Cn1nc2nc(Nc3ccc(F)cc3)ccn2c1=O)Nc1cc(F)ccc1F`, the Inhibition is 12.46%.
